# Source: PubChem BioAssay (several laboratories)
# Only some compounds are listed: those with a hit (about 2.9% of all), similar ones and a draw of the others.
# TRPM1 prom inh = MITF TRPM1 promoter inhibition in SK-MEL-5 cells | 330,000 compounds, 0.83% hits | inhibition, % at 12.5 µM | SK-MEL-5 TRPM1 promoter luciferase, 24 h;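 active = mean inhibition across replicates of 60% or more, whatever share of single replicates reaches that level; inconclusive = some that reach 60%, reason not given; inactive = mean inhibition across replicates below 60%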
# EBV LMP1 NFkB = reduces LMP1-driven NF-kappaB luciferase signal | LMP1-induced NF-kappaB luciferase reporter cells, luminescence | inhibition, % at 12.5 µM | 350,000 compounds, 0.69% hits | AID 504558; in the data active = inhibition above about 41%; inconclusive = no clear call, values can overlap the other calls
# Peg3 prom inh = inhibitors of Peg3 promoter; inhibition, % at 20 µM; 360,000 compounds, 1.7% hits; HeLa PEG-Prom luciferase reporter, luminescence, overnight; AID 588405;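 active = inhibition of at least 50% at 20 µM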
# Shn3 inh set2 = inhibitors of Schnurri-3 3'UTR reporter in osteoblasts; AID 588674; inhibition, % at 12.5 µM; 360,000 compounds, 0.52% hits; Clone20 osteoblast Shn3 3'UTR firefly luciferase, 24 h;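 active = mean inhibition of at least 75% with every replicate also reaching 75%; inconclusive = mean inhibition at least 75% but some replicate below; inactive = mean inhibition below 75%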
# CF NFkB inh = inhibitors of cystic fibrosis induced NF-kB; KKLEB NF-kB-GFP reporter, PAF-induced, GFP fluorescence overnight; inhibition, % at 5 µM; 360,000 compounds, 0.86% hits; AID 588850;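 active = at least 50% inhibition at 5 µM, scaled per plate between neutral and stimulator controls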;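 also: PAF is a Pseudomonas aeruginosa culture filtrate used as stimulus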
# KKLEB tox = CF airway cell cytotoxicity counter-screen. KKLEB CF airway cells viability, ATPlite luminescence, overnight; stronger effect = lower value; cells stimulated with P. aeruginosa culture filtrate. activity change (cytotoxicity), % at 5 µM. 360,000 compounds, 0.36% hits;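 active = corrected activity change at or below -50% at 5 µM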
# Hits are given with their value; – = inactive; ? = inconclusive; · = not tested or not shown.
SMILES,TRPM1 prom inh,EBV LMP1 NFkB,Peg3 prom inh,Shn3 inh set2,CF NFkB inh,KKLEB tox
CC1(C)CC(=O)CC(C)(C)N1O,·,–,–,–,–,–
CN1CCc2cc(O)cc3c2[C@H]1Cc1ccc(O)c(O)c1-3,–,–,–,–,–,-77
C[C@H]1CCC/C=C/[C@@H]2C[C@H](O)C[C@H]2[C@@H](O)/C=C/C(=O)O1,88.7,–,58.6,88.3,63.8,–
S=C(NCCc1ccccc1)N1Cc2ccccc2-n2nncc2C1,·,–,–,–,–,–
Nc1ncc([N+](=O)[O-])s1,–,–,–,–,–,–
c1ccc(C2(NC3=NCCO3)CCCCC2)cc1,·,–,–,–,–,–
COc1cc2c3c(c1OC)Oc1ccc(cc1)C[C@H]1c4c(cc(OC)c(OC)c4Oc4ccc(cc4)C[C@@H]3N(C)CC2)CCN1C,91.2,–,87.4,–,–,–
CC(N)C(=O)OC(C)(C)Cc1ccc(Cl)cc1 (stereo unspecified),–,–,–,–,–,–
O=C1/C(=C/c2ccccc2)C[C@@]2(O)[C@H]3Cc4ccc(O)c5c4[C@@]2(CCN3CC2CC2)C1O5 (stereo partly specified),108.7,–,100.1,95.2,76.0,–
CC1OC(OC2C=C3CCC4C(CCC5(C)C(c6ccc(=O)oc6)CCC45O)C3(C)CC2)C(O)C(OC2OC(CO)C(O)C(O)C2O)C1O (stereo unspecified),72,89,98,–,95,-62
COc1cc2c3cc1Oc1c(OC)c(OC)cc4c1[C@H](Cc1ccc(cc1)Oc1cc(ccc1O)C[C@H]3N(C)CC2)N(C)CC4,80.3,–,70.2,–,–,–
O=C(Nc1ccc(F)cc1)N1Cc2ccccc2-n2nncc2C1,·,–,–,–,–,–
COc1c(OP2(=S)OCC(C)(C)CO2)cnn(C2CCCCC2)c1=O,·,·,–,–,–,–
COc1ccc2c3c1OC1C(=O)CC[C@@]4(O)[C@@H](C2)N(C)CC[C@]314 (stereo partly specified),–,–,50.1,–,–,–
O=C1C=C2c3ccccc3CC(C(=O)O)C2CC1 (stereo unspecified),·,·,–,–,–,–
Fc1cccc(-c2ccc3c(c2)CN(C(=S)NCCc2ccccc2)Cc2cnnn2-3)c1,·,·,–,–,–,–
C=C(C)[C@@]12OC3(c4ccccc4)O[C@@H]1C1[C@@H]4O[C@]4(CO)[C@@H](O)[C@]4(O)C(=O)C(C)=C[C@H]4[C@@]1(O3)[C@H](C)[C@H]2OC(=O)/C=C/C=C/c1ccccc1 (stereo partly specified),–,–,99.8,–,54.4,-53.0
C[C@]12CCC3C(CC[C@H]4C[C@H](O)CC[C@]34C)C1C[C@@H](O)[C@H]2O (stereo partly specified),·,·,–,–,–,–
Oc1ccc2c3c1OC1c4[nH]c5ccccc5c4C[C@@]4(O)C(C2)N(CC2CC2)CC[C@]314 (stereo partly specified),–,–,–,–,–,–
COc1ccc(OC(=O)N(C)C[C@@H]2OCc3ccccc3-c3c(n(C)c4ccccc34)C(=O)N([C@H](C)CO)C[C@@H]2C)cc1,·,–,–,–,–,–
O=C1C=C(N2CC2)c2ccccc2C1=O,·,–,–,–,60,–
CCOC(=O)c1cccc(-[n+]2c(-c3ccccc3)cc(-c3ccccc3)cc2-c2ccccc2)c1,68,–,–,–,–,–
CC(CN1CCOCC1)C(C#N)(c1ccccc1)c1ccccc1 (stereo unspecified),–,–,–,–,–,–
CCn1c(O)c(/C=N/NC(=O)c2ccccc2)c(=O)n(CC)c1=S,·,·,–,–,–,–
Cc1ccc(-n2c(=O)[nH]c3ccccc3c2=O)cc1[N+](=O)[O-],·,·,–,–,–,–
SMILES,TRPM1 prom inh,EBV LMP1 NFkB,Peg3 prom inh,Shn3 inh set2,CF NFkB inh,KKLEB tox
Cc1cc(C)c(N=Cc2c(O)[nH]c(=O)[nH]c2=O)c(C)c1,–,–,51,–,–,–
Cn1cccc1/C=C1/C(=O)NC(=O)N(Cc2ccc(F)cc2)C1=O,–,–,–,–,–,–
Cn1c(NN=O)nc2ccccc21,–,–,–,89.6,–,–
Cc1c(C=O)c2ccccc2n1Cc1ccc(F)cc1,–,–,–,–,–,–
COc1cc2c3cc1Oc1cc(ccc1O)C[C@@H]1c4c(cc(OC)c(O)c4Oc4ccc(cc4)C[C@H]3N(C)CC2)CCN1C,–,83.3,67.5,–,–,-65.7
C[N+]1(C)[C@@H]2CC[C@H]1CC(OC(=O)C(CO)c1ccccc1)C2 (stereo partly specified),–,80,–,–,–,–
CN(C)c1ccc(-[n+]2c(-c3ccccc3)cc(-c3ccccc3)cc2-c2ccccc2)cc1,92.5,–,71.7,94.1,–,–
CC(=O)[C@H]1CCC2C3CC[C@H]4C[C@@H](O)CC[C@]4(C)C3CC[C@@]21C (stereo partly specified),–,–,–,–,–,–
c1ccc2oc(-c3ccc4c(c3)CNCc3cnnn3-4)cc2c1,·,·,–,–,–,–
O=Cc1cn(Cc2ccccc2[N+](=O)[O-])c2ccccc12,–,–,–,–,–,–
Cc1ccc(Cn2cc(C=O)c3ccccc32)cc1,–,–,63,–,–,–
COC(=O)C1=C(c2ccccc2OCc2ccccc2)C[C@@H]2CC[C@H]1N2C(=O)NCc1ccc(C(F)(F)F)cc1,–,–,–,–,–,–
C[C@]12CCC3C(CC[C@H]4C[C@H](O)CC[C@]34C)C1CCC2=O (stereo partly specified),–,–,–,86,–,–
CC(C)c1ccc(N2C(=O)NC(=O)/C(=C/C=C/c3ccco3)C2=O)cc1,99,–,74,–,84,–
O=C(O)c1ccc(N=Cc2c(O)[nH]c(=O)[nH]c2=O)cc1,–,–,–,–,–,–
CN1C2CCC1/C(=C/c1ccccn1)C(=O)/C2=C\c1ccccn1,96.8,92.6,99.4,92.7,98.9,-91.3
COc1cc2c3cc1Oc1cc(ccc1O)C[C@@H]1c4c(cc(OC)c(O)c4Oc4cccc(c4)C[C@@H]3N(C)CC2)CC[N+]1(C)C,–,–,–,–,–,–
COc1ccc2c(c1)/C(=C/c1cnc[nH]1)C(=O)N2,–,88.1,99.6,–,54.3,–
O=C1NCN(c2ccccc2)C12CCN(C(c1ccccc1OC(F)(F)F)c1nnnn1Cc1ccccc1)CC2 (stereo unspecified),·,·,91,–,–,–
CCN1C[C@]2(COC)CC[C@H](OC)[C@@]34C1[C@]1(OCO[C@@]15C[C@H](OC)[C@H]1C[C@@H]3[C@@H]5[C@H]1OC)[C@@H](O)[C@H]24,–,56,–,89,–,–
COc1ccc(C(=O)C2CCCN(CC3CCCCC3)C2)cc1OC (stereo unspecified),·,·,–,–,–,–
CC1=C(O)C(=O)C=C2C1=CC=C1C2(C)CCC2(C)C3CC(C)(C(=O)O)CCC3(C)CCC12C (stereo unspecified),94,88,105,95,78,-75
Cc1cc(C)cc(N2C(=O)NC(=O)/C(=C\C=C\c3ccco3)C2=O)c1,94,–,67,–,–,–
O=C(N/N=C/C1C(=O)NC(=S)N(c2ccccc2)C1=O)c1cc(Br)c(O)c(Br)c1 (stereo unspecified),–,51.6,–,–,–,–
